The source of these data is PubChem BioAssay (Tox21).

Records with an inconclusive call do not appear. A call without a number means that no potency is given here. Calls of active or inactive are those of the source. Calls come from the whole dose curve; as a rule, active = well fitted activation curve with a large enough effect in the repeat runs; inconclusive = weak or mixed curves; inactive = flat fitted curve, though single readings scatter.
Potency is the fitted concentration of half-maximal effect.

This assay is described as follows: Caspase-3/7 induction in HepG2 cells by small molecules, qHTS assay (AID 1346978). Note: nearly all actives have a fitted effect of over 15% in size. The note with it: HepG2 caspase-3/7 activation, Caspase-Glo luminescence, 17 h; series mostly up to 92.4 µM. The source says: National Center for Advancing Translational Sciences [NCATS] NIH Chemical Genomics Center [NCGC] U.S. Environmental Protection Agency [EPA] National Institutes of Environmental Health Sciences [NIEHS] National Toxicology Program [NTP] Assay overview: Apoptosis is a process of programmed cell death and plays a central role in the development of multicellular organisms. It is a highly regulated process and induces cell death by activating caspases, which are the members of cysteine aspartic acid-specific protease (caspase) family. Caspases involved in apoptosis are classified by their mechanism of action as initiator caspases (caspase-2, -8, -9 and -10) and executioner caspases (caspase-3, -6, and -7). Inhibition of apoptosis results in number of cancers, autoimmune diseases, inflammatory diseases and viral infection. To identify small molecule compounds that induce apoptosis, a homogeneous, luminescent Caspase-Glo 3/7 assay was used. Wild type HepG2 cells were used to screen Tox21 libraries for identifying caspase-3/7 activity inducers.
Assay Protocol Summary: HepG2 cells were dispensed at 2,000 per well in 5uL of culture medium into white solid bottom 1536-well plates (Corning Life Sciences, Corning, NY) using a Multidrop Combi (Thermo Scientific, Waltham, MA) dispenser. The assay plates were incubated at 37 C and 5% CO2 for 5hr, and then 23nL of compounds dissolved in DMSO and positive control were transferred using a Pintool station (Wako, San Diego, CA). The assay plates were incubated at 37C and 5% CO2 for 17hr. For caspase-3/7 activity read, 4uL of Caspase-Glo 3/7 reagent (Promega Corporation, Madison, WI) was added to each well of the assay plates using Flying Reagent Dispenser (FRD, Aurora Discovery, San Diego, CA) and incubated the assay plates at room temperature for 30min. The luminescence signal was quantified using a ViewLux plate reader (Perkin Elmer, Shelton, CT).
On the technique in general: In qHTS, concentration-response curves come from the screen itself.
In the case of `Nc1ccc(Sc2ccc(N)cc2)cc1`, the Potency entry was “inactive”.

Take `CC(c1ccc(O)cc1)c1ccc(O)cc1`: the Potency entry was “inactive”. For `O=C(CCl)Nc1ccccc1` the value was “inactive”; for `CN(CCCC(=O)c1cccnc1)N=O`, “inactive”. For `O=C(CCCN1CCC2(CC1)C(=O)NCN2c1ccccc1)c1ccc(F)cc1` the value was “inactive”.

Regarding `CC(C)Oc1cccc(NC(=O)c2ccccc2C(F)(F)F)c1`, the Potency result is “inactive”.

Regarding `CCOC(=O)CC(=O)CCl`, the Potency entry was “inactive”.

Consider `COS(=O)(=O)c1ccc(C)cc1`, for which the Potency entry was “inactive”. Take `c1ccc2cc3c(cc2c1)-c1cccc2cccc-3c12`: the Potency is 7.59 µM (active). For `C[C@@H]1O[C@@H](O[C@H]2C[C@@H](O)[C@]3(CO)[C@H]4[C@H](O)C[C@]5(C)[C@@H](C6=CC(=O)OC6)CC[C@]5(O)[C@@H]4CC[C@]3(O)C2)[C@H](O)[C@H](O)[C@H]1O` the value was “inactive”.

On to `CCOP(=S)(OCC)SCS(=O)(=O)C(C)(C)C`, for which the Potency result was “inactive”. `ClC1=C(Cl)C2(Cl)C3C(Cl)C=CC3C1(Cl)C2(Cl)Cl` (stereo not given): the Potency entry was “inactive”. The entry for `CCCCOCN(C(=O)CCl)c1c(CC)cccc1CC` is “inactive”. For `ClCc1ccccc1CCl` the value was “inactive”; for `CCOC(=O)c1ccccc1S(=O)(=O)NC(=O)Nc1nc(Cl)cc(OC)n1`, “inactive”; for `CC(C)OS(C)(=O)=O`, “inactive”. Take `c1ccc(Nc2ccc3ccccc3c2)cc1`: the Potency entry was “inactive”.

As for `C[C@]12CC[C@H](O)C[C@H]1CC[C@@H]1[C@@H]2C[C@@H](O)[C@]2(C)[C@@H](C3=CC(=O)OC3)CC[C@]12O`, the Potency entry is “inactive”. Take `Oc1ccc(C(=C(Cl)Cl)c2ccc(O)cc2)cc1`: the Potency entry is “inactive”. As for `CCCCCCCCCCCCCCC(Br)C(=O)O` (stereo not given), the Potency entry is “inactive”. On to `CCOc1cc(C(C)(C)C)ccc1C1COC(c2c(F)cccc2F)=N1` (stereo not given), for which the Potency result is “inactive”.

For the compound `CN(C)CCc1c[nH]c2ccc(O)cc12`, the Potency entry is “inactive”.

As to `CC(C)OC(=S)S`, the Potency result was “inactive”. The entry for `COCC(=O)N(c1c(C)cccc1C)[C@H](C)C(=O)OC` is “inactive”; for `N#CC(Cl)Cl` it is “inactive”. The entry for `O=S(=O)(c1ccc(Cl)cc1)c1ccc(Cl)cc1` is “inactive”. The entry for `CCCSP(=O)(OCC)SCCC` is “inactive”. Take `[Cl][Sb]([Cl])[Cl]`: the Potency entry is “inactive”. For `COC[C@H](C)N(C(=O)CCl)c1c(C)csc1C` the value was “inactive”. `OC(Cc1ccccc1Cl)(Cn1cncn1)C1(Cl)CC1` (stereo not given): the Potency entry is “inactive”. With `Oc1ccc2ccc3cccc4ccc1c2c34`, the Potency result was “inactive”. Regarding `N#Cc1c(-c2ccc(Cl)cc2)[nH]c(C(F)(F)F)c1Br`, the Potency result was “inactive”. For `Clc1ccc(C(c2ccccc2Cl)C(Cl)(Cl)Cl)cc1` (stereo not given) the value was “inactive”. For `O=C(O)c1cc[c]([Hg][Cl])cc1` the value was “inactive”; for `O=[N+]([O-])c1cc(C(F)(F)F)c(Cl)c([N+](=O)[O-])c1Cl`, 21.7 µM (active); for `CCCCCCCCCCCCCCCCCCn1cc[n+](C)c1`, “inactive”.

For the compound `C[C@]12CC[C@@H]3c4ccc(OC(=O)N(CCCl)CCCl)cc4CC[C@H]3[C@@H]1CC[C@@H]2O`, the Potency entry is “inactive”. Regarding `Cc1ccc(CCl)cc1`, the Potency result was “inactive”. For `CC(=O)c1ccc(-c2ccccc2)cc1` the value was “inactive”; for `O=[N+]([O-])c1ccc(Oc2ccc(C(F)(F)F)cc2[N+](=O)[O-])cc1`, “inactive”.
